Data as given in PubChem BioAssay AID1159580 (chemical genetic matrix, 2015).
Several values for one entry are separate records, joined by “and”; a condition that tells them apart may be missing. Equal entries are not always repeated. About 2,000 (36%) of roughly 5,500 compounds were called active. Another 18% or so got no clear call; they are omitted. Rule as the data show it: active = normalized growth mostly below about 0.91 (no sharp cut-off); inconclusive = no clear call, values can overlap the other calls; inactive = mostly above about 0.92. Some of the results follow.

Experiment: chemical genetic growth profiling, strain panel (AID 1159580);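 also: tested at 20 µM; growth read once vehicle control cultures reached saturation at 30 °C; 1 = growth at the plate median or of vehicle wells; lower values mean less growth of the strain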
Details: S. cerevisiae deletion strains, growth OD

## CCC(=O)O[C@H]1[C@H](O[C@@H]2[C@@H](C)[C@H](O[C@H]3C[C@@](C)(OC)[C@@H](O)[C@H](C)O3)[C@@H](C)C(=O)O[C@H](CC)[C@@](C)(O)[C@H](O)[C@@H](C)C(=O)[C@H](C)C[C@@]2(C)O)O[C@H](C)C[C@@H]1N(C)C
Locus YAL013W, strain DEP1, stronger effect = lower value
  normalized growth: 0.996 (inactive)
Locus YAL021C, strain ccr4, stronger effect = lower value
  normalized growth: 0.958 (inactive)
Locus YAL026C, strain drs2, stronger effect = lower value
  normalized growth: 0.942 (inactive)
Locus YAL030W, strain snc1, stronger effect = lower value
  normalized growth: 0.984 (inactive)
Locus YBL061C, strain skt5, stronger effect = lower value
  normalized growth: 0.973 (inactive)
Locus YBR009C, strain hhf1, stronger effect = lower value
  normalized growth: 0.797 (active)
Locus YBR021W, strain FUR4, stronger effect = lower value
  normalized growth: 0.232 (active)
Locus YBR023C, strain chs3, stronger effect = lower value
  normalized growth: 0.894 (active)
Locus YBR171W, strain sec66, stronger effect = lower value
  normalized growth: 1.01 (inactive)
Locus YBR229C, strain ROT2, stronger effect = lower value
  normalized growth: 1.02 (inactive)
Locus YBR231C, strain swc5, stronger effect = lower value
  normalized growth: 0.836 (active)
Locus YBR279W, strain paf1, stronger effect = lower value
  normalized growth: 0.911 (active)
Locus YCL011C, strain gbp2, stronger effect = lower value
  normalized growth: 0.823 (active)
Locus YCL016C, strain dcc1, stronger effect = lower value
  normalized growth: 0.912 (active)
Locus YCL029C, strain bik1, stronger effect = lower value
  normalized growth: 0.988 (inactive)
Locus YCL061C, strain MRC1, stronger effect = lower value
  normalized growth: 0.949 (inactive)
Locus YCL069W, strain vba3, stronger effect = lower value
  normalized growth: 0.899 (active)
Locus YCR088W, strain abp1, stronger effect = lower value
  normalized growth: 1.02 (inactive)
Locus YDL005C, strain med2, stronger effect = lower value
  normalized growth: 0.984 (inactive)
Locus YDL035C, strain GPR1, stronger effect = lower value
  normalized growth: 0.915 (inactive)
Locus YDL040C, strain nat1, stronger effect = lower value
  normalized growth: 1.01 (inactive)
Locus YDL074C, strain BRE1, stronger effect = lower value
  normalized growth: 0.809 (inactive)
Locus YDL101C, strain DUN1, stronger effect = lower value
  normalized growth: 0.959 (inactive)
Locus YDL134C, strain PPH21, stronger effect = lower value
  normalized growth: 0.91 (inactive)
Locus YDL185W, strain tfp1, stronger effect = lower value
  normalized growth: 1.01 (inactive)
Locus YDL192W, strain arf1, stronger effect = lower value
  normalized growth: 1 (inactive)
Locus YDR001C, strain nth1, stronger effect = lower value
  normalized growth: 1.02 (inactive)
Locus YDR069C, strain doa4, stronger effect = lower value
  normalized growth: 1.04 (inactive)
Locus YDR101C, strain arx1, stronger effect = lower value
  normalized growth: 1 (inactive)
Locus YDR137W, strain rgp1, stronger effect = lower value
  normalized growth: 1.18 [resistant] (active)
Locus YDR159W, strain sac3, stronger effect = lower value
  normalized growth: 0.826 (active)
Locus YDR162C, strain NBP2, stronger effect = lower value
  normalized growth: 0.944 (inactive)
Locus YDR195W, strain ref2
  normalized growth: 1.22 [resistant] (active)
Locus YDR297W, strain sur2, stronger effect = lower value
  normalized growth: 0.942 (inactive)
Locus YDR318W, strain mcm21, stronger effect = lower value
  normalized growth: 0.99 (inactive)
Locus YDR334W, strain swr1, stronger effect = lower value
  normalized growth: 0.957 (inactive)
Locus YDR335W, strain msn5, stronger effect = lower value
  normalized growth: 0.877 (active)
Locus YDR388W, stronger effect = lower value
  normalized growth: 0.972 (inactive)
Locus YDR392W, strain spt3, stronger effect = lower value
  normalized growth: 0.292 (active)
Locus YDR502C, strain sam2, stronger effect = lower value
  normalized growth: 1.01 (inactive)
Locus YEL003W, strain gim4, stronger effect = lower value
  normalized growth: 0.862 (active)
Locus YEL037C, strain rad23, stronger effect = lower value
  normalized growth: 0.971 (inactive)
Locus YEL061C, strain CIN8 (second series), stronger effect = lower value
  normalized growth: 0.875 (active)
Locus YEL061C, strain CIN8, stronger effect = lower value
  normalized growth: 0.97 (inactive)
Locus YER015W, strain faa2, stronger effect = lower value
  normalized growth: 0.975 (inactive)
Locus YER016W, strain bim1, stronger effect = lower value
  normalized growth: 0.965 (inactive)
Locus YER110C, stronger effect = lower value
  normalized growth: 0.967 (inactive)
Locus YER111C, strain swi4, stronger effect = lower value
  normalized growth: 0.867 (active)
Locus YER155C, strain BEM2 (second series), stronger effect = lower value
  normalized growth: 0.32 (active)
Locus YER155C, strain BEM2, stronger effect = lower value
  normalized growth: 1.03 (inactive)
Locus YER167W, strain BCK2, stronger effect = lower value
  normalized growth: 0.971 (inactive)
Locus YFR010W, strain ubp6, stronger effect = lower value
  normalized growth: 0.911 (inactive)
Locus YGL078C, strain dbp3, stronger effect = lower value
  normalized growth: 0.995 (inactive)
Locus YGL086W, strain mad1, stronger effect = lower value
  normalized growth: 0.994 (inactive)
Locus YGL167C, strain pmr1, stronger effect = lower value
  normalized growth: 1 (inactive)
Locus YGL173C, strain kem1, stronger effect = lower value
  normalized growth: 0.938 (inactive)
Locus YGL227W, strain vid30, stronger effect = lower value
  normalized growth: 1.01 (inactive)
Locus YGL240W, strain doc1, stronger effect = lower value
  normalized growth: 0.731 (active)
Locus YGL248W, strain PDE1, stronger effect = lower value
  normalized growth: 0.918 (inactive)
Locus YGL253W, strain hxk2, stronger effect = lower value
  normalized growth: 0.671 (active)
Locus YGR078C, strain PAC10, stronger effect = lower value
  normalized growth: 0.797 (active)
Locus YGR135W, strain pre9, stronger effect = lower value
  normalized growth: 0.92 (inactive)
Locus YGR252W, strain gcn5, stronger effect = lower value
  normalized growth: 0.695 (active)
Locus YHR013C, strain ard1, stronger effect = lower value
  normalized growth: 0.722 (active)
Locus YHR027C, strain rpn1, stronger effect = lower value
  normalized growth: 1 (inactive)
Locus YHR030C, strain SLT2, stronger effect = lower value
  normalized growth: 1.02 (inactive) and 0.875 (inactive)
Locus YHR079C, strain IRE1 (second series), stronger effect = lower value
  normalized growth: 1.01 (inactive)
Locus YHR079C, strain IRE1, stronger effect = lower value
  normalized growth: 0.874 (inactive)
Locus YHR094C, strain hxt1, stronger effect = lower value
  normalized growth: 1.01 (inactive)
Locus YHR129C, strain ARP1, stronger effect = lower value
  normalized growth: 0.99 (inactive)
Locus YHR142W, strain chs7, stronger effect = lower value
  normalized growth: 0.7 (active)
Locus YHR200W, strain rpn10, stronger effect = lower value
  normalized growth: 1.01 (inactive)
Locus YIL066C, strain RNR3, stronger effect = lower value
  normalized growth: 0.8 (active)
Locus YIL073C, strain SPO22, stronger effect = lower value
  normalized growth: 1.05 (inactive)
Locus YIL125W, strain kgd1, stronger effect = lower value
  normalized growth: 1.02 (inactive)
Locus YIR030C, strain dcg1, stronger effect = lower value
  normalized growth: 1.02 (inactive)
Locus YJL092W, strain hpr5, stronger effect = lower value
  normalized growth: 1.01 (inactive)
Locus YJL095W, strain BCK1 (second series), stronger effect = lower value
  normalized growth: 0.993 (inactive)
Locus YJL095W, strain BCK1, stronger effect = lower value
  normalized growth: 0.975 (inactive) and 0.864 (active)
Locus YJL115W, strain asf1, stronger effect = lower value
  normalized growth: 1.03 (inactive)
Locus YJL129C, strain trk1, stronger effect = lower value
  normalized growth: 0.7 (active)
Locus YJL134W, strain LCB3, stronger effect = lower value
  normalized growth: 1.02 (inactive)
Locus YJL154C, strain vps35, stronger effect = lower value
  normalized growth: 1.01 (inactive)
Locus YJL164C, strain tpk1, stronger effect = lower value
  normalized growth: 0.832 (active)
Locus YJL166W, strain qcr8, stronger effect = lower value
  normalized growth: 0.813 (active)
Locus YJL168C, strain set2, stronger effect = lower value
  normalized growth: 1.01 (inactive)
Locus YJL187C, strain SWE1 (second series), stronger effect = lower value
  normalized growth: 0.967 (inactive)
Locus YJR043C, strain POL32, stronger effect = lower value
  normalized growth: 0.832 (active)
